Compound activity deposited in PubChem by several laboratories.
TIM10 inh: TIM10 yeast growth inhibition; S. cerevisiae TIM10 strain growth, BacTiter-Glo luminescence, 24 h; actives 1.4% (n = 330,000); inhibition, % at 10 µM;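 active = inhibition of 40% or more at the single tested concentration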;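 note: wild-type TIM10 isogenic control strain grown at permissive 25 °C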
tim10-1 inh: growth inhibitors of tim10-1 mutant yeast | S. cerevisiae tim10-1 ts strain growth, BacTiter-Glo, 24 h | inhibition, % at 20 µM | actives 2.2% (n = 330,000) | AID 463190;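 active = inhibition of at least 40%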;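 note: mutant grown at 25 °C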
Beta2AR agonist: human beta-2 adrenergic receptor agonism by FAP; P07550; Am2.2-beta2AR cells, FAP receptor internalization, flow cytometry; response, % (test concentration not listed); actives 0.43% (n = 340,000); AID 504454;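 active = response above a set limit, near 3 SD of response in nonfluorescent compounds, cut at about 42% in these data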
Target sequence (P07550 whole entry, looked up): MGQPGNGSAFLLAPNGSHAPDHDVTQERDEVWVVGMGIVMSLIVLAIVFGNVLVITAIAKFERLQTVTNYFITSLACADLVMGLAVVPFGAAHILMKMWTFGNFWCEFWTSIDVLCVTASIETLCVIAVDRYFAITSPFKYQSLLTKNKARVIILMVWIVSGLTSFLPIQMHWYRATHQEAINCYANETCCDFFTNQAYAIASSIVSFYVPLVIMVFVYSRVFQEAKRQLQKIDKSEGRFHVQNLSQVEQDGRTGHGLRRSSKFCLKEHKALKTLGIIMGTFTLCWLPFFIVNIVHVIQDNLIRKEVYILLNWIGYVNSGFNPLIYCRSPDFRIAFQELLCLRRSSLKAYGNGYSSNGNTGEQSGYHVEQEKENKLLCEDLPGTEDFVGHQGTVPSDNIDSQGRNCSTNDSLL
tim23-1 inh: growth inhibitors of tim23-1 mutant yeast. actives 1.3% (n = 330,000). S. cerevisiae tim23-1 growth, BacTiter-Glo luminescence, 24 h. inhibition, % at 20 µM;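 active = growth inhibition of the mutant yeast at or above 50%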;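 note: temperature-sensitive mutant grown at 25 °C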
PfHsp90 yeast 2: growth inhibition of yeast expressing Plasmodium Hsp90; S. cerevisiae expressing PfHsp90, BacTiter-Glo ATP, 48 h; yeast lacking PDR1 and PDR3 efflux regulators; inhibition, % at 9.4 µM; actives 0.32% (n = 310,000); AID 504621;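 active = every replicate shows inhibition above about 80%, whatever the replicate mean, limit read from the data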
tim23-1 confirm: confirmation of tim23-1 mutant yeast growth inhibitors. shares compounds with tim23-1 inh. S. cerevisiae tim23-1 growth, BacTiter-Glo luminescence, 24 h. inhibition, % at 20 µM. actives 83% (n = 4,400). AID 463218;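 active = inhibition above about 39% in either of two replicate wells at 20 µM, limit read from the data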;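 note: temperature-sensitive tim23-1 mutant grown at 25 °C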
Numbers stand for hits; – = inactive; · = no result shown. This is a sample that favours compounds with a hit; in the whole collection about 3.8% have one here.

SMILES | TIM10 inh | tim10-1 inh | Beta2AR agonist | tim23-1 inh | PfHsp90 yeast 2 | tim23-1 confirm
Cc1ccc2[nH]cc(C(=O)CN3CCN(C)CC3)c2c1 | – | – | – | – | – | ·
CCN(CC)CCOC(=O)c1ccc(NC(=O)C2(c3ccccc3)CCCC2)cc1 | – | – | – | 95 | – | –
O=C(Cc1ccc([N+](=O)[O-])cc1)N/N=C/c1ccc([N+](=O)[O-])o1 | – | – | – | – | – | ·
CCCC(NC(=S)NCC1CCCO1)C12CC3CC(CC(C3)C1)C2 (centres undefined) | – | – | – | 51 | – | 51
COc1ccc(-n2ncc3c2CC(C)(C)CC3NC(=O)c2ocnc2C)cc1 (centres undefined) | – | – | – | – | – | ·
CCn1c(-c2ccccc2)csc1=Nc1ccc(O)cc1 | – | – | – | 58 | – | 39
CCOc1ccc(S(=O)(=O)N2CCN(C(=O)CCOc3ccccc3C)CC2)cc1 | – | – | – | – | – | ·
CCOc1ccccc1NC(=O)/C=C/c1ccccc1[N+](=O)[O-] | – | – | – | – | – | ·
CCC(C)Sc1cc(C)c(C#N)c2nc3ccccc3n12 (centres undefined) | – | – | – | 54 | – | –
CC(C)c1ccc(-c2c(C#N)c(N)nc(SCC(=O)N3CCCCCC3)c2C#N)cc1 | – | – | · | – | · | ·
COc1ccc(C2=C(C=O)Cc3ccccc3O2)cc1 | – | – | – | 51 | – | 53
CCN(C[C@H]1N[C@@](CC)(C(=O)OC)[C@H]2C(=O)N(C)C(=O)[C@@H]12)C(=O)c1ccccc1 | – | – | – | – | – | ·
CC(C)NC1=C(Cl)C(=O)c2ccccc2C1=O | – | – | – | 55 | – | 45
Oc1ccc2ccccc2c1C=NCc1ccccc1 | – | – | – | 65 | – | 60
Cc1cccc(N2C(=O)/C(=C\c3ccc(C(=O)O)cc3)c3ccccc3C2=O)c1 | – | – | – | 56 | · | –
CCCCCOC(=O)Cc1c(C)nc(-c2ccccc2)[nH]c1=O | – | – | – | 54 | – | 52
CCc1cc(C(=O)N2CCN(C(=O)c3ccccc3)CC2)sc1C | – | – | – | – | · | ·
CC1(C)OC(=O)C(=Cc2ccc[nH]2)C(=O)O1 | – | – | – | 76 | – | 53
CC1=NOC(=O)/C1=C\c1ccc(-c2cccc(Cl)c2)o1 | – | – | 101 | 57 | – | 69
CC(=O)NC(Cc1ccc(C)cc1)C(=O)NC1CCN(S(=O)(=O)c2ccccc2)CC1 (centres undefined) | – | – | – | – | – | ·
O=[N+]([O-])c1cc(O)c2ncccc2c1 | – | – | · | 67 | · | 70
COc1ccc(CCNC(=S)Nc2ccc(C(C)C)cc2)cc1 | – | – | – | 51 | – | –
CS(=O)(=O)c1ccc2nc(NC(=O)c3ccco3)sc2c1 | – | – | – | 54 | – | 52
CCCOc1ccc(C(=O)C(c2ccccc2)N2CCOCC2)cc1 (centres undefined) | – | – | – | – | – | ·
COc1cccc(C(=O)Oc2cc3c4c(c2)C(C)=CC(C)(C)N4C(=O)C3=O)c1 | – | – | – | 63 | – | 70
SMILES | TIM10 inh | tim10-1 inh | Beta2AR agonist | tim23-1 inh | PfHsp90 yeast 2 | tim23-1 confirm
O=C1C(Cl)=C(Nc2ccccc2)C(=O)c2ccccc21 | · | · | – | · | – | ·
Nc1nc(Nc2ccccc2)nc(NC2CCCCC2)c1[N+](=O)[O-] | – | – | – | – | – | ·
Cc1ccc(S(=O)(=O)N2[C@@H](c3ccc(C(C)(C)C)cc3)C(C(=O)O)=CC[C@H]2c2cccc(Cl)c2)cc1 | – | – | – | 53 | – | 44
O=C(Nc1ccc2ccccc2c1)c1ccc(Br)o1 | – | – | – | 56 | – | 52
O=C(Nc1ccc2c(c1)oc1ccccc12)c1ccc(Br)o1 | – | – | – | 52 | – | –
Cc1cccn2c(=O)c(/C=C(\C#N)S(=O)(=O)c3ccccc3)c(Oc3ccc(Cl)cc3)nc12 | – | – | – | 50 | – | –
COc1ccc(S(=O)(=O)N2CCN(C(=O)c3ccc4ccccc4n3)CC2)cc1 | – | – | – | 58 | – | 61
COc1cc(/C=C(\C#N)C(=O)NCC2CCCO2)ccc1OCC(N)=O (centres undefined) | – | – | – | – | · | ·
CNc1oc(-c2ccco2)nc1C#N | – | – | – | – | – | ·
Cc1ccc(S(=O)(=O)N2[C@@H](c3ccc(C(C)(C)C)cc3)C(C(=O)O)=CC[C@H]2c2ccc(Cl)c(Cl)c2)cc1 | – | – | – | 63 | – | –
COc1ccccc1[C@H]1C(c2cccc(C)c2)=NN(c2ccccc2)[C@@H]1CO | – | – | – | 51 | – | 45
CC1(C)CC(=O)C(N=Nc2ccc(C(F)(F)F)cc2[N+](=O)[O-])=C(O)C1 | – | – | – | 78 | – | 78
COc1ccccc1[C@H]1C(c2ccccc2)=NN(c2ccccc2)[C@@H]1CO | – | – | – | 50 | – | 39
COc1ccc(CNc2nc(NC(C)=O)nn2-c2ccccc2)cc1 | – | – | – | – | – | ·
Cc1ccc(/C=C2/NC(=O)N(Cc3ccccc3)C2=O)o1 | – | – | – | 68 | – | 58
CCCCCOC(=O)Cc1c(O)c2ccccc2[nH]c1=O | – | – | – | – | – | ·
O=C(CC12CC3CC(CC(C3)C1)C2)N/N=C/c1ccc([N+](=O)[O-])o1 | – | – | – | 57 | – | –
Cc1ccc2occ(/C=N/NC(=O)c3ccccc3O)c(=O)c2c1 | – | – | – | 53 | – | 51
O=S(=O)(NC(=NC1CCCCC1)c1ccccc1F)c1ccccc1 | – | – | – | – | – | ·
Oc1ccccc1/C=N/NC(=S)NC1CC2CCC1C2 (centres undefined) | – | – | – | 66 | – | –
COc1ccc(N2CCN(CCC(=O)c3ccc4ccccc4c3)CC2)cc1 | – | – | – | 69 | – | 57
COc1ccccc1[C@H]1C(c2ccc(F)cc2)=NN(c2ccccc2)[C@@H]1CO | – | – | – | 55 | – | –
CCOc1ccc(-c2cccc(NC(=O)c3cccs3)c2)nn1 | – | – | – | 63 | – | 47
Cc1ccc2c(c1)COc1c3ccc(C(=O)N4CCCCC4)cc3nn1-2 | – | – | – | – | – | ·
Nc1ncnc2c1ncn2[C@@H]1O[C@H](CNS(=O)(=O)c2cc(S(=O)(=O)c3ccccc3)cs2)[C@@H](O)[C@H]1O | – | – | – | – | – | ·
SMILES | TIM10 inh | tim10-1 inh | Beta2AR agonist | tim23-1 inh | PfHsp90 yeast 2 | tim23-1 confirm
CC(=NCc1ccco1)c1c(C)[nH]n(-c2nc3ccccc3s2)c1=O | – | – | – | – | – | ·
Cc1ccc2occ(/C=N/NC(=O)c3ccncc3)c(=O)c2c1 | – | – | – | 51 | – | 51
O=C(N/N=C/c1ccc([N+](=O)[O-])s1)c1ccccc1Br | – | – | – | 77 | – | 64
O=C(O)c1cccc(S(=O)(=O)N2CCC(n3nnc4cc(C(F)(F)F)ccc43)CC2)c1 | – | – | – | – | – | ·
COc1ccccc1Nc1nc2ccc(C)cc2n2cnnc12 | – | – | – | 51 | – | –
Cc1nnc(SCC(=O)N(CCC#N)c2ccc3c(c2)OCCO3)s1 | – | – | – | – | – | ·
COc1ccc(-c2nc(SCc3ccccc3)n(S(C)(=O)=O)n2)cc1 | – | – | – | – | – | ·
